# Hit rate of the full screen: of about 52,000 compounds, about 1,700 (3.3%) were called active. Cut-off read from the data, not from the text of the source: active = survival mostly below about 52% (no sharp cut-off); inactive = mostly above about 56%. The list comes from a sample in which actives are over-represented; it also holds similar structures and randomly drawn compounds.
# System: Wild type
# Experiment: growth inhibition of S. aureus wild type versus tarO mutant, primary screen, teichoic acid synthesis inhibitors, RN4220, OD600 (AID 463173)
# Details: S. aureus RN4220 wild type/DeltatarO growth, OD600, 18 h, active compounds read low, screened at 18.75 µg/mL (by protocol)
row,Structure (SMILES),survival
1,COc1cccc(-c2cnc(NCc3ccccc3Cl)n2C)c1,70% (inactive)
2,O=S(=O)(Nc1nc2n(n1)C(c1ccc(F)cc1)C=C(c1ccccc1)N2)c1ccc(Cl)cc1 (configuration not stated),14% (active)
3,COc1ccc(CNc2oc(COc3cccc(C)c3)nc2C#N)cc1,63% (inactive)
4,COc1cc(C2CC(=O)N(Cc3ccc(F)cc3)c3ccccc3S2)cc(OC)c1OC (configuration not stated),72% (inactive)
5,CC(C)N(Cc1ccccc1)C(=O)CN1C(=O)CSc2ccc(S(=O)(=O)N3CCCC3)cc21,100% (inactive)
6,Fc1ccc(-n2ncc3c(Nc4ccc(Oc5ccc(Cl)cc5)cc4)ncnc32)cc1,85% (inactive)
7,COC(=O)c1sc(-c2ccccc2)cc1NC(=O)Nc1ccccc1Cl,5% (active)
8,Cc1ccc(CNC(=O)CSc2c(C(C)C)cnc3c2c(=O)n(C)c(=O)n3C)cc1,58% (inactive)
9,Cc1ccc(Nc2nc(N)nc(CSc3nc4ccccc4s3)n2)cc1,32% (inactive)
10,CCC(=O)C1=C(c2ccc(OC)c(OC)c2)N(C(=O)CC)n2c(nnc2-c2ccc(C)cc2)S1,74% (inactive)
11,Cc1ccc(-n2cccn2)cc1,113% (inactive)
12,CCc1ccc(NC(=O)C(CC)n2nnc(C(=O)OC)c2C(=O)OC)cc1 (configuration not stated),-1% (active)
13,CCC(C(=O)NCCc1ccc(Cl)cc1)n1ccc2cc(S(=O)(=O)N3CCCCC3)ccc21 (configuration not stated),101% (inactive)
14,O=C(NC1CC(=O)N(c2ccccc2)C1)c1ccc(S(=O)(=O)N2CCCC2)cc1 (configuration not stated),133% (inactive)
15,Cc1nc2c(cnn2-c2ccccc2)c(=O)n1-c1ccccc1,126% (inactive)
16,CCOC(=O)c1cnc2ccccc2c1NCCc1ccc(OC)c(OC)c1,53% (inactive)
17,CCOC(=O)c1c(S(=O)(=O)N2CCC(C(=O)Nc3ccc(C)cn3)CC2)c(C)n(C)c1C,70% (inactive)
18,O=C(CSc1nc(-c2cccs2)cc(C(F)(F)F)n1)Nc1ccccc1Cl,99% (inactive)
19,CCOc1ccccc1NS(=O)(=O)c1ccc2c(c1)oc(=O)n2C,82% (inactive)

row,Structure (SMILES),survival
1,CCCN1CCN(CCCNC(=O)c2cc3c(s2)-c2ccccc2OC3)CC1,83% (inactive)
2,CCOc1ccc(CN2C(=O)c3ccccc3Sc3ccc(C(=O)NC)cc32)cc1,78% (inactive)
3,COc1ccccc1CC(=O)Nc1ccc2nc(N3CCC(C)CC3)cc(C)c2c1,71% (inactive)
4,Cc1cc2nnc(SCc3ccc(F)cc3)n2c2ccccc12,-2% (active)
5,COc1cc(OC)c(NC(=O)Cn2cnc3nc4c(cc3c2=O)CCCC4)cc1Cl,-6% (active)
6,O=C(c1cc2nc(-c3ccccc3)cc(-c3ccccc3)n2n1)N1CCCC1,100% (inactive)
7,CCSc1ncc(Cl)c(C(=O)Nc2ccc(S(=O)(=O)N(C)c3ccccc3)cc2)n1,84% (inactive)
8,COc1ccc(CNC(=O)c2cc3oc4ccccc4c3n2C)cc1OC,64% (inactive)
9,Cc1cccc(C(=O)N2CCc3cc(CNC(=O)c4ccnn4C)ccc32)c1,90% (inactive)
10,CCCc1cc(=O)[nH]c(SCc2nc(-c3ccccc3)no2)n1,-2% (active)
11,CCC(Cc1ccccc1)NC(=O)c1csc2c1CCCCC2 (configuration not stated),120% (inactive)
12,Cc1ccc(C(=O)c2sc(Nc3ccc(F)cc3)c(C#N)c2N)cc1,108% (inactive)
13,Cc1cccc(OC(=O)c2cc(-c3ccc(Cl)cc3)on2)c1C,116% (inactive)
14,c1ccc2c(c1)ncn2-c1ncnc2sc3c(c12)CCCC3,107% (inactive)
15,CC(Sc1nc(-c2ccccc2)cc(C(F)(F)F)n1)C(=O)N1CCCC1 (configuration not stated),105% (inactive)
16,COc1ccccc1C(=O)NC(=O)Nc1ccc(-n2nc(C(F)(F)F)cc2C(F)(F)F)cc1,101% (inactive)
17,CCCC(=O)C1=C(c2ccc(C)cc2)N(C(=O)CCC)n2cnnc2S1,134% (inactive)
18,COc1cccc(-c2nn(C)c3sc(C(=O)N4CCN(c5cccc(C)c5)C(C)C4)cc23)c1 (configuration not stated),72% (inactive)
19,COc1ccc(Cl)cc1NC(=O)CCC(=O)N1CCOc2ccccc21,83% (inactive)

row,Structure (SMILES),survival
1,COc1ccc(S(=O)(=O)Nc2cccc(-c3ccc(N4CCCCCC4)nn3)c2)cc1F,71% (inactive)
2,Cc1ccc(NC(=O)C2CC(=O)n3cnnc3N2)cc1Cl (configuration not stated),105% (inactive)
3,COc1ccc(OC)c(NC(=O)N2CCC(CN3CCCCC3)CC2)c1,70% (inactive)
4,CSc1ccc(-c2nc3cc(C)ccn3c2Nc2ccc(C)cc2)cc1,87% (inactive)
5,Cc1ccc(CCNC(=O)CCSCc2ccc(Cl)cc2)cc1,72% (inactive)
6,O=S(=O)(c1ccccc1)c1nc(-c2cccs2)oc1SCc1ccc(F)cc1,61% (inactive)
7,Cc1ccc(CNC(=O)c2cc(S(=O)(=O)N3CCCCCC3)cn2C)cc1,81% (inactive)
8,Cc1cccc2c1-c1sc(C(=O)N(C)c3cccc(Cl)c3)cc1CO2,0% (active)
9,COc1ccccc1CNC(=O)c1ccc(CN2CC(=O)N3CCCCC3C2=O)cc1 (configuration not stated),72% (inactive)
10,COc1ccc(C(Nc2ccccn2)c2ccc3ccc(C)nc3c2O)cc1C (configuration not stated),62% (inactive)
11,CN(CCCNC(=O)c1cc2c(Cl)nc3ccccc3c2s1)Cc1ccccc1,45% (inactive)
12,Cc1nn2c(=O)cc(COC(=O)Cc3ccccc3)nc2s1,80% (inactive)
13,CC(=O)Nc1cccc(NC(=O)CSc2ccc(-c3sc(-c4ccccc4)nc3C)nn2)c1,17% (active)
14,Cc1ccc(NS(=O)(=O)c2ccc3c(c2)NC(=O)C(C)C(=O)N3)cc1F (configuration not stated),86% (inactive)
15,Cc1ccc(-c2nnc(SCC(=O)c3ccc(Cl)cc3)n2-c2ccccc2)cc1,94% (inactive)
16,CCOC(=O)c1cnc2ccc(C(=O)OC)cc2c1Nc1ccccc1CC,-1% (active)
17,CCCN(C(=O)COc1cc(=O)n(CC)c2ccccc12)c1ccc(C(C)C)cc1,-7% (active)
18,CCOC(=O)c1nc(N2CCN(c3ccc(F)cc3)CC2)c2c(C)noc2n1,14% (active)
19,COC(=O)c1sccc1S(=O)(=O)N(CC(=O)Nc1c(C)cccc1C)c1ccc(C)c(C)c1,78% (inactive)

# — PubChem BioAssay AID463173 (ICCB-Longwood Screening Facility, Harvard Medical School, 2010)
